Drawing on PubChem BioAssay (NCI), this text covers growth for 14 compounds.

The structures appear in SMILES notation. Compounds without any hit were thinned out: in the full panel of roughly 83,000, 20% have a hit.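 Single-dose data. Exposure time 48 hours. Values below 10 considered active.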 Active and inactive are the calls of the source.

The experiment relates to MDA-MB-468 breast. In words: NCI-60 one-dose screen, 48 h (100 = growth as untreated, 0 = no growth, -100 = all killed). The conditions noted are these: 10 µM unless noted.
`COc1cc(-c2n/c(=C\c3c(O)[nH]c4ccc(Cl)cc34)cc3c2=Nc2ccccc2-3)cc(OC)c1OC`: the growth was 30.5% (inactive).

Turning to `Cc1ccc(O)c(C(=O)c2ccccc2)c1`, the growth is 103% (inactive). Regarding `Cc1cc(CCNC=O)c(C)c2c1sc1ccccc12`, the growth was 71.4% (inactive). As for `COc1ccc2[nH]c(C(=O)OCc3ccc4c(Br)cc(Br)c(O)c4n3)cc2c1`, the figure is -77.4% (active); as for `O=C(Nc1ccccc1)OCCc1ccccc1`, 99.2% (inactive); as for `Nc1ccc2c(c1)C(=O)c1cc(Cl)c(Cl)cc1-2`, 89.9% (inactive). As for `O=c1[nH]c(=O)[nH]c(=S)[nH]1`, the figure is 95.8% (inactive); as for `COc1ccc(/C=C(\C#N)n2nnc3c(F)cccc32)cc1`, -7.36% (active). As for `COC1=C(Br)C(=O)C(OC)=C(Br)C1=O`, the figure is 89.2% (inactive); as for `CC1(C)[C@@H](O)CC[C@]2(C)[C@H]3CC[C@@H]4[C@H]5[C@H](C(=O)/C=C\c6ccc([N+](=O)[O-])cc6)CC[C@]5(O)CC[C@@]4(C)[C@]3(C)CC[C@@H]12`, 36.2% (inactive).

Regarding `Nc1cccc(-c2ccc(COc3ccc(CC4SC(=O)NC4=O)cc3)cc2)c1` (centres undefined), the growth was 29.4% (inactive). As for `CC1(C)CC[C@]2(C(=O)O)CC[C@]3(C)C(=CC[C@@H]4[C@@]5(C)C/C(=C/c6cccnc6)[C@H](O)C(C)(C)[C@@H]5CC[C@]43C)[C@@H]2C1`, the figure is 4.01% [100 µM] (active); as for `CCN1C(=O)N(CC)C2C1NN=c1s/c(=C\c3ccccc3)c(=O)n12` (centres undefined), 22.5% (inactive).

Turning to `CC1=NN(c2cccc(Cl)c2)C(=O)/C1=C\c1cn(-c2nc(N3CCOCC3)nc(N3CCOCC3)n2)c2ccccc12`, the growth is 95.9% (inactive).
